An excerpt weighted towards active compounds, which were near 11% of everything screened.
HPGD block: HPGD (human) dehydrogenase inhibition; P15428; purified HPGD, NADH fluorescence kinetic, PGE2 substrate; Potency, µM, for the others: at the highest dose activity change, negative = inhibition, actives largely listed as inhibitors; 150,000 compounds, 4.3% hits; AID 894; further: potency means the concentration at half of the fitted maximal effect
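NADH formation kinetics: reaction with 30 uM PGE2 and 1 mM NAD+ (final), 20 nM enzyme, Tris-HCl pH 8 with Tween 20, after 15 min compound preincubation at room temperature. Fluorescence change, last versus first of five reads.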
PNC inhibitor: blocks assembly of the perinucleolar compartment; PC3M PTB-GFP, PNC prevalence imaging, 16 h; active compounds read low; activity change (PNC), negative = inhibition, % at 10 µM; 140,000 compounds, 3.1% hits;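 active means readout at or below -70, meaning at least 70% loss of cells showing the perinucleolar compartment, a nuclear body marking cancer cells; inconclusive means readout between -30 and a set limit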;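 further: plate controls were DMSO wells for no effect and camptothecin positive control wells for full effect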
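Compounds are pinned in duplicate onto adhered PC3M cells stably expressing GFP-tagged PTB and incubated 16 h at 37 C. Cells are then fixed, nuclei stained with Hoechst, and PNC-positive cells counted.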
ALDH1A1 inh: ALDH1A1 (human) enzyme inhibition; Purified ALDH1A1, NADH fluorescence, propionaldehyde substrate; Potency, µM (titrated, usually from 75.3 µM), without a hit: top-dose activity, negative = inhibition, usual class: inhibitors; P00352; 220,000 compounds, 7.3% hits;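 further: potency means the concentration at half of the fitted maximal effect; plate controls were no enzyme wells and a reference inhibitor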
Target sequence (P00352 whole entry, looked up): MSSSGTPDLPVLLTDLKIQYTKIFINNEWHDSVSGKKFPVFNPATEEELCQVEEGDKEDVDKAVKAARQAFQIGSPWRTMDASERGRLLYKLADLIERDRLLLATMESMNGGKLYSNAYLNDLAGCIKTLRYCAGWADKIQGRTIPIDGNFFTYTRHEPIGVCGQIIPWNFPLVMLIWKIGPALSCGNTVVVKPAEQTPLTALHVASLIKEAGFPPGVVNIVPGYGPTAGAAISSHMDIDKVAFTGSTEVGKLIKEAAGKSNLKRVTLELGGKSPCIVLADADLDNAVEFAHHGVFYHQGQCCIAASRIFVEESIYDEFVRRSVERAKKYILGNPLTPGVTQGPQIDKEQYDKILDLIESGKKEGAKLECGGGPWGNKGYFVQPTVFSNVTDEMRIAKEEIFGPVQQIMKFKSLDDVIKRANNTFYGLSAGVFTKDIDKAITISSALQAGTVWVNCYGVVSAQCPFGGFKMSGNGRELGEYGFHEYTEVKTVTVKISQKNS
The depositor's hits bear a star; [ ] = another dose, or the depositor's remark. Unless noted, the call rests on the fitted dose curve; in most records, active means well fitted inhibition curve with a large enough effect (not every such curve was filed as active); inconclusive means small, poorly fitted or top-dose-only effect, or another doubt; inactive means no such curve, though single readings can be large or run the other way. Unless noted, on the % scale 0 is the no-effect control and ±100 the full control effect.

`CC(C)N(Cc1nc(-c2ccccc2)no1)C(=O)Cc1ccccc1` gave HPGD block -9.2%, PNC inhibitor inconclusive and ALDH1A1 inh -2.1%.
Screening Cn1c(SCC(=O)N2CCN(c3ccccc3)CC2)nnc1-c1c[nH]c2ccccc12 returned HPGD block -6.5%, PNC inhibitor -14.5 and ALDH1A1 inh 14.8%.
`CCOC(=O)NNC(=O)C1CCC(C)CC1` (stereo not drawn) gave ALDH1A1 inh 1.1%.
For O=C(NCc1cccnc1)c1ccc(N2CCOCC2)c([N+](=O)[O-])c1 the results were ALDH1A1 inh 3.1%.
For CCOc1nc2cccc(C(=O)OC(C)OC(=O)OC3CCCCC3)c2n1Cc1ccc(-c2ccccc2-c2nn[nH]n2)cc1 (stereo not drawn) the results were HPGD block inconclusive and ALDH1A1 inh 0.3%.
Screening Cc1cc(C)cc(OCC(=O)N/N=C/c2ccco2)c1 returned ALDH1A1 inh 2.3%.
C/C(=N\NC(=O)c1ccc(Cl)c(S(=O)(=O)Nc2ccccc2Cl)c1)c1ccncc1 was read as HPGD block -0.6%, PNC inhibitor -83.3* and ALDH1A1 inh inconclusive.
COc1ccc2cc(C(C)CO)ccc2c1 (stereo not drawn) was read as HPGD block -8.0% and ALDH1A1 inh -7.4%.
`S=C(NCC1CCCO1)Nc1ccccc1` (stereo not drawn) gave ALDH1A1 inh -4.1%.
Screening Cc1ccc(N(CC(=O)NCCc2ccc(F)cc2)S(=O)(=O)c2ccc(Cl)c([N+](=O)[O-])c2)c(C)c1 returned HPGD block -13.6%, PNC inhibitor inconclusive and ALDH1A1 inh inconclusive.
Cc1cccc(NCCC(=O)c2ccc([N+](=O)[O-])cc2)c1C was read as ALDH1A1 inh 0.178µM*.
O=[N+]([O-])c1cccc(-c2n[nH]c(=S)n2Cc2ccccc2)c1 was read as HPGD block 25.1µM*, PNC inhibitor -12.0 and ALDH1A1 inh inconclusive.
Screening O=c1[nH]c(-[n+]2ccccc2)c(/C=N/NC([S-])=Nc2ccccc2)s1 returned ALDH1A1 inh 20µM*.
Screening COc1cc([N+](=O)[O-])ccc1NC(=O)CN1CCN(C(=O)c2ccco2)CC1 returned ALDH1A1 inh 4.1%.
`O=C1C=C(Nc2ccc(O)cc2)C(=O)c2ccccc21` gave ALDH1A1 inh -8.0%.
For CCC(C)c1ccccc1NC(=O)COC(=O)c1ccc2[nH]c3c(c2c1)CCCC3 (stereo not drawn) the results were HPGD block -22.4%, PNC inhibitor inconclusive and ALDH1A1 inh inconclusive.
Screening CC(=O)N1CCC(=NNc2ncc(C(F)(F)F)cc2Cl)CC1 returned ALDH1A1 inh 15.8µM*.
COC(=O)C1=C(C(=O)OC)[C@@H]2Nc3ccccc3[C@@]23C[C@@H](C(=O)OC)N(S(=O)(=O)c2c(C)noc2C)C3=N1 was read as HPGD block -0.2% and ALDH1A1 inh inconclusive.
For CCCCCCN(C(=O)CCCCCN1C(=O)NC(C2CCCCC2)C(C(=O)OCc2ccccc2)=C1C)C(C(=O)NCCCC)c1ccc(OCC(=O)OC)c(C(=O)OC)c1 (stereo not drawn) the results were HPGD block -15.8% and ALDH1A1 inh 28.2µM*.
`O=c1cc(CSc2nnc(COc3ccccc3)n2-c2ccccc2)c2ccccc2[nH]1` gave HPGD block -10.4%, PNC inhibitor 38.4 and ALDH1A1 inh 2.6%.
Cc1cccc(C)c1NC(=S)N/N=C1\CC2CC=CC12 (stereo not drawn) was read as ALDH1A1 inh 11.2µM*.
CC(C)C1=CC2=CCC3[C@@](C)(CCC[C@@]3(C)C(=O)O)C2CC1 (stereo partly drawn) was read as HPGD block -6.9% and ALDH1A1 inh -11.7%.
Screening CC(C)n1nnc2c(=O)oc3ccccc3c21 returned HPGD block 0.3%, PNC inhibitor -4.3 and ALDH1A1 inh 7.2%.
Cc1oc(/N=C/c2c(O)ccc3ccccc23)c(C#N)c1C was read as HPGD block -12.9%, PNC inhibitor 29.7 and ALDH1A1 inh 35.5µM*.
`CCSc1nnc(NC(=O)Nc2cccc(C)c2)s1` gave ALDH1A1 inh -12.1%.
Screening Cc1ccc(C(=O)Nc2ccccc2-c2ccccc2)cc1[N+](=O)[O-] returned HPGD block -5.7%, PNC inhibitor 109.5 and ALDH1A1 inh 17.8µM*.
CCCCc1nc2c(c3c1CC(C)OC3)CN(CCOc1ccccc1)CC2 (stereo not drawn) was read as ALDH1A1 inh -2.1%[13.5 µM].
`CC(C)CCNc1nc(N)c([N+](=O)[O-])c(NCC2CCCO2)n1` (stereo not drawn) gave HPGD block -18.6%, PNC inhibitor 45.6 and ALDH1A1 inh 11.2µM*.
Cc1ccc(S(=O)(=O)/N=C2/C=C(C3C(=O)CC(C)(C)CC3=O)C(=O)c3ccccc32)cc1 was read as HPGD block inconclusive, PNC inhibitor 26.6 and ALDH1A1 inh inconclusive.
`COc1ccccc1NC(=O)C1=C(C)Nc2nnnn2C1c1ccncc1` (stereo not drawn) gave HPGD block 1.0%, PNC inhibitor 33.9 and ALDH1A1 inh -0.9%.
For COc1ccccc1/C=C/C1(C(=O)NC2CCCC2)CC(=O)N1c1ccc(C)cc1 (stereo not drawn) the results were HPGD block -7.9%, PNC inhibitor inconclusive and ALDH1A1 inh inconclusive.
For CN(C)S(=O)(=O)c1ccc(C(=O)Nc2nc(-c3cccs3)cs2)cc1 the results were HPGD block inconclusive, PNC inhibitor 30.3 and ALDH1A1 inh 162.5%.
For CC(C)(C)NC(=O)COC(=O)c1ccccc1OCC(=O)Nc1ccc(Br)cc1 the results were PNC inhibitor inconclusive and ALDH1A1 inh -4.7%.
`CCc1ccc(C(=O)CN2CCSC2=N)cc1` gave HPGD block -1.2%, PNC inhibitor -10.3 and ALDH1A1 inh -7.5%.
For Cc1cccc(N2CCN(C(=O)NCc3ccc(Cl)cc3)CC2)c1 the results were HPGD block -5.4%, PNC inhibitor 14.2 and ALDH1A1 inh 5.2%.
Screening CN1CCN(c2ncc3nc(-c4cc(F)cc(F)c4)c(=O)n(-c4ccccc4)c3n2)CC1 returned HPGD block inactive and ALDH1A1 inh inconclusive.
`COc1cc(NC(=S)N2CCN(C)CC2)c(OC)cc1Cl` gave ALDH1A1 inh -0.5%.
O=C(COC(=O)C1=COCCO1)NC1CCCCCCC1 was read as ALDH1A1 inh 2.7%.
Screening COCCCNC(=O)CN(c1cccc(Cl)c1)S(C)(=O)=O returned HPGD block -8.8%, PNC inhibitor inconclusive and ALDH1A1 inh 2µM*.
CC1=C(C(N)=O)C(c2ccc(Cl)cc2Cl)n2ncnc2N1 (stereo not drawn) was read as HPGD block -3.5%, PNC inhibitor -23.1 and ALDH1A1 inh 7.4%.
CCCCC[C@H](O)/C=C/C=C\C/C=C\C=C\[C@@H](O)CCCC(=O)O was read as HPGD block -7.0% and ALDH1A1 inh 3.4%.
Screening COc1ccccc1-n1c(SCC(=O)NCc2ccc3c(c2)OCO3)nc2cc([N+](=O)[O-])ccc21 returned HPGD block -18.4%, PNC inhibitor -10.2 and ALDH1A1 inh 1.12µM*.
Cc1cccc2cc(CN(Cc3ccco3)C(c3nnnn3CCc3ccccc3)C(C)C)c(=O)[nH]c12 (stereo not drawn) was read as HPGD block inconclusive, PNC inhibitor -99.3* and ALDH1A1 inh 31.6µM*.
`O=C(CSc1n[nH]c(-c2ccncc2)n1)c1ccccc1` gave HPGD block inconclusive, PNC inhibitor 19.7 and ALDH1A1 inh -6.8%.
For CCCn1c(SCC(=O)Nc2nnc(C(C)C)s2)nc2c1c(=O)n(C)c(=O)n2C the results were PNC inhibitor -6.7 and ALDH1A1 inh -2.9%.

Bioassay records: PubChem, National Center for Advancing Translational Sciences (NCATS)
